Experimental data published in ChEMBL document CHEMBL4513216, “Probing the Open Global Health Chemical Diversity Library for Multistage-Active Starting Points for Next-Generation Antimalarials” (ACS Infect Dis, 2020).
The whole screen tested about 69,000 compounds, of which about 8,600 (12%) showed an effect of 50% or more. Shown is part of a subset that was picked to be rich in strong results.

System: Plasmodium berghei
Test: Screen against P. berghei liver stage (PbLuc), transformed with Luciferase, at 10uM
Assay type: functional, HepG2
Settings: tested at 10 uM

Compound | INHIBITION
O=C(NC1CC1)[C@H]1COC[C@H]2CN(c3ncc(F)cn3)C[C@H]21 | 58.5%
OC1CCN(Cc2ccc(CNc3ccc(Cl)cn3)cc2)CC1 | 54.3%
CCC(C)N(Cc1cnc(NC(C)C)nc1)Cc1ccsc1 (stereo not given) | 30.4%
Cc1ccc(N2CCCc3sc(C(=O)NCC4CCCO4)nc32)nn1 (stereo not given) | 15.4%
O=C(CC1[C@H]2CN(C(=O)c3cccnc3)C[C@@H]12)Nc1cccnc1 (stereo not given in full) | 34.6%
Cc1ccc2cccc(S(=O)(=O)N(C)CC3CCN(C)C3)c2n1 (stereo not given) | 16%
Cc1cc(-c2c(C)c(-c3cnn(C)c3)nc(N)c2C#N)oc1C | 31.6%
NC1(c2nc(-c3ccccc3)cc(=O)[nH]2)CCCCC1 | -10.1%
CC(=O)Nc1nc(CS(=O)(=O)Cc2ccccc2)cs1 | 55.4%
Cc1sc2c(C3CCNCC3)nc(Nc3cccc(F)c3)n2c1C | 54.6%
Cc1ccccc1-n1ncc2c(=O)n(CCN3CCCCC3)cnc21 | -51.1%
COc1cccc(CN(C)CCCn2cnc3c(N)ncnc32)c1 | 9.84%
COCc1cccc(C(=O)N2CCCC2)c1 | 1.98%
CC(=O)Nc1ccc(Cl)c(C(=O)N(C)C(C)c2ccon2)c1 (stereo not given) | 18.3%
CN(C)C(=O)Cn1c(C2CC2)c(CN2CCSCC2)c2cccnc21 | 23%
CCc1noc(CN2CCCN(Cc3cccs3)CC2)n1 | -47.6%
Cc1ccc(OCC(O)COC2CCOCC2)c(Br)c1 (stereo not given) | -98.4%
CC(Cn1cccn1)NC(=O)N1CCCN(Cc2cccs2)CC1 (stereo not given) | 14.4%
Cc1cc(NCc2cccc(C#N)c2)ccc1C(N)=O | -0.759%
Cc1cc2[nH]c(=O)c(=O)[nH]c2cc1S(=O)(=O)NC1CCCCC1 | -27.7%
CCc1nnc2n1CCN(C(=O)Cc1nc(-c3ccco3)oc1C)C2 | -17.6%
O=C(NCc1cccc(N2CC=CC2)c1)NC1CC1 | -37.7%
CCOC(=O)C1(CCOC)CCCN(Cc2nccn2CC)C1 (stereo not given) | 62.2%
O=C(NCc1ccco1)[C@H]1CC[C@@H]2[C@@H](CCN2Cc2cccnc2)O1 | -66%

Compound | INHIBITION
CCc1noc(CS(=O)(=O)Cc2ccccc2Cl)n1 | 52.6%
CCNC(=O)C1CCN(Cc2csc(-c3ccc(C)o3)n2)CC1 | 20.2%
CN(Cc1ccco1)Cc1cncc2c1CCN(Cc1ccoc1)C2 | 38.5%
CC(=O)N1CCN(c2cc(-n3cccc3)ncn2)CC1 | -12.1%
COCCN1CCC(CNC(=O)C2(c3ccccc3)CCOCC2)C1 (stereo not given) | 5.9%
COC1COC2(CCN(C(=O)c3ccccc3F)CC2)C1 (stereo not given) | 62.9%
O=C(c1nc2sccn2c1-c1ncc[nH]1)N1CCCCC1 | 50.2%
O=C(c1ccc2c(c1)[nH]c(=O)n2C1CCCC1)N1CCSCC1 | -6.72%
O=C(O)CCc1cccc(C2CCCN2Cc2cccc(Cl)c2)n1 (stereo not given) | 19.6%
CCN(Cc1ccncc1)c1cc(C2CCNCC2)nc(C)n1 | 14.6%
CNC(=O)C1CCN(C(=O)c2coc(COc3ccc(OC)cc3)n2)C1 (stereo not given) | -66.3%
Cn1cc(C(=O)NCc2cncc3c2CCN(S(C)(=O)=O)C3)cn1 | 38.5%
CN1CCOC(C(=O)Nc2ccc3c(c2)nc(C(C)(C)C)n3C)C1 (stereo not given) | 93.9%
Cc1cnc(CN2CCOC(CNc3cccnn3)C2)cn1 (stereo not given) | 2.26%
Cc1ccc(C(=O)N(C)Cc2nccn2CC(F)(F)F)cn1 | -16.8%
Cc1cc(C)n(CC2CN(CC(=O)NC3CCCCC3)CCO2)n1 (stereo not given) | 8.64%
CCNC(=O)[C@@H]1C[C@@H](NC(=O)c2cccn2C)CN1CCCSC | -7.7%
O=C1O[C@@H]2CN(c3ccccn3)C[C@@H]2N1CCCc1ccc(F)cc1 | 86.7%
COCCN1CCC(c2nc3ccc(N4CCCC4)cn3n2)CC1 | 52%
Cc1nnc(NC(=O)CN2CCCC2c2noc(C(C)C)n2)s1 (stereo not given) | -36.1%
C=c1occc1=C1NC(c2cccc(CN3CCOCC3)c2)=NO1 | -2.69%
N#Cc1cccnc1OC1CCN(C(=O)NCc2ccccc2)CC1 | 52.6%
COc1ccc(-c2nnc(C(C)N3CCC4(CC3)OCCO4)o2)cc1 (stereo not given) | 69.3%
Cc1cc(C)n(CC2CCCCN2CC(=O)Nc2nnc(C)s2)n1 (stereo not given) | -16.5%

Compound | INHIBITION
Cc1nnc(N2C[C@@H](Oc3ccccn3)[C@H]3OCCC[C@H]32)s1 | -23.8%
CNCc1cc(F)ccc1Oc1ccc(F)cc1 | 29.3%
Fc1ccc2[nH]c([C@H]3CCN(C4CCOCC4)C3)nc2c1 | 31.2%
Cc1cc(C(=O)N2CCn3cc(CN4CCN(C)CC4)nc3C2)no1 | 32.2%
CCCn1cc(NC(=O)NCC2CCS(=O)(=O)C2)nn1 (stereo not given) | 16.6%
CC(=O)Nc1ncc(S(=O)(=O)Nc2ccccc2F)s1 | 15.9%
CC(=O)Nc1nc(C2CCCN(C(=O)CN(C)C)C2)cs1 (stereo not given) | 8.72%
OCCN1CCN(Cc2cc3c(cc2Br)OCCO3)CC1 | 31.5%
CCCc1nc(C)cc(N2CCNC(C(=O)NC3CC3)C2)n1 (stereo not given) | 47.1%
CC(C)c1nc2n(n1)CC(NCc1ccncc1)CC2 (stereo not given) | 0.79%
O=S(=O)(c1c(F)cccc1F)N1CCCC1c1nnc2n1CCCCC2 (stereo not given) | -21.2%
N#Cc1cc(F)ccc1CN1CCCC1Cn1cccn1 (stereo not given) | 66.7%
COCc1nn(C(C)C)c2c1CCN(Cc1nccs1)C2 | -11.6%
CCN(CCNC(=O)c1cccnc1OCCOC)C1CC1 | 34.7%
CCN1CCOCC12CCN(c1cnccn1)CC2 | 32.1%
Cc1ccc2c(c1)cc(CN1CC[C@](C)(O)[C@H](C)C1)n2C | 42.1%
CCCC(=O)N1CCCC1(C)c1nc(C)no1 (stereo not given) | -3.97%
Clc1ccccc1Cn1cc(CNC2CCc3ncnn3C2)cn1 (stereo not given) | -12.1%
CCNc1nc2cn(-c3ccc(C)c(C)c3)c(=O)c-2c[nH]1 | -31.1%
COc1ccc2nnc(CCC(=O)Nc3nc(C)c(C)s3)n2n1 | 24.2%
CC(O)CN1CCN(C(=O)c2cc3ccccc3[nH]c2=O)CC1 (stereo not given) | 16.6%
CC(=O)N1CCCC2(C1)CN(c1nncs1)CCO2 (stereo not given) | 34%
